Active and inactive are the calls of the source.
Columns and labels:
[1] = compound effects on lung adenocarcinoma cell viability – A549, calcein-AM fluorescence, 48 h, basal, profiling panel (AID 1162); conditions: higher = more signal
[2] = compound effects on differentiated 3T3-L1 adipocyte viability – cell-based, 3T3-L1 adipocytes, calcein-AM fluorescence, 48 h, basal, profiling panel (AID 1163); conditions: 3T3-L1 adipocytes viability, higher = more signal
[3] = compound effects on hepatocellular carcinoma cell viability – HepG2, calcein-AM fluorescence, 48 h, basal, profiling panel (AID 1164); conditions: higher = more signal
[4] = compound effects on multiple myeloma cell viability – MM1S, calcein-AM fluorescence, 48 h, basal, profiling panel (AID 1165); conditions: higher = more signal
[5] = calcein-AM signal in unstimulated myeloma cells – cell-based, calcein-AM fluorescence, 48 h, PK04 Diversity Set, profiling panel (AID 1166); conditions: RPMI8226 myeloma viability, higher = more signal;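 note: cells grown under basal conditions without added stimulus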
[6] = JC-1 mitochondrial signal, unstimulated HepG2 cells – cell-based, JC-1 fluorescence, 24 h, 100 nL compound, profiling panel (AID 1167); conditions: HepG2 mitochondrial potential, higher = more signal
[7] = JC-1 mitochondrial signal, unstimulated adipocytes – cell-based, JC-1 fluorescence, 3T3-L1 adipocytes, 24 h, 100 nL compound, profiling panel (AID 1168); conditions: JC-1 mitochondrial fluorescence, higher = more signal, called active from +8 up or from −8 down
[8] = JC-1 mitochondrial signal, unstimulated myeloma cells – cell-based, JC-1 fluorescence, RPMI8226, 24 h, 100 nL compound, profiling panel (AID 1169); conditions: JC-1 mitochondrial potential fluorescence, higher = more signal
[9] = JC-1 mitochondrial signal, unstimulated MM1S myeloma – cell-based, JC-1 fluorescence, 24 h, 100 nL compound, profiling panel (AID 1170); conditions: MM1S mitochondrial potential, higher = more signal
[10] = resazurin metabolic signal in A549 cells – cell-based, resazurin fluorescence, 24 h, PK04 Diversity Set, profiling panel (AID 1171); conditions: A549 viability, higher = more signal, called active from +8 up or from −8 down
Note: test concentration not given here.

SMILES | z-score [1] | z-score [2] | z-score [3] | z-score [4] | z-score [5] | z-score [6] | z-score [7] | z-score [8] | z-score [9] | z-score [10]
CN1C2C=C(c3ccc(CO)cc3)C(C3C(=O)N(C(N)=O)C(=O)C32)C1C1CC1 (stereo not given) | -0.497 | 0.0457 | -0.157 | 0.341 | -0.773 | -0.391 | -0.242 (inactive) | -0.482 | 0.326 | 0.182 (inactive)
CC(=O)NCCCC[C@@H]1NC(=O)[C@H]2C[C@@H](C(=O)NCCCCCN)[C@@H](c3ccc(O)cc3)N2C1=O | -0.754 | 0.311 | -0.926 | -0.0917 | -0.556 | -0.659 | -0.34 (inactive) | 0.135 | 0.353 | -0.0632 (inactive)
Cc1ccc(S[C@]2(C(=O)NCc3ccccc3)CC(=O)N(Cc3ccccc3C(F)(F)F)[C@@H]2c2ccc(CO)cc2I)cc1 | 1.13 | 0.615 | 0.024 | -2.39 | -2.16 | -0.741 | -0.841 (inactive) | -0.491 | -0.518 | 1.15 (inactive)
C[C@H]1C2[C@H](Cc3ccccc3)NC(=O)[C@]23C(=O)N[C@@H](Cc2ccccc2)C(=O)N2CCC[C@H]2C(=O)NC/C=C/CC/C=C/C3[C@@H]2O[C@]12C (stereo not given in full) | -0.168 | 1.18 | -0.512 | -0.132 | -0.876 | 1.11 | 0.308 (inactive) | 0.0536 | 0.793 | -0.0612 (inactive)
C=CCNC(=O)[C@@H]1[C@H]2C(=O)O[C@H](c3ccccc3)[C@H](c3ccccc3)N2[C@H](c2ccc(OCCO)cc2)[C@@]12C(=O)Nc1ccc(C#CCNC(N)=O)cc12 | -0.842 | 0.274 | -0.397 | 0.0041 | 0.155 | -0.921 | -0.962 (inactive) | 0.672 | 1.23 | 0.36 (inactive)
N#Cc1ccc(NN2C(C(O)c3ccc(B(O)O)cc3)C=CC3CN(c4ccccc4)C(=O)C32)cc1 (stereo not given) | 0.222 | -0.463 | -0.35 | -0.104 | -1.29 | -2.14 | -0.643 (inactive) | -0.0762 | -0.696 | 0.238 (inactive)
C=CCC(OC(C)=O)[C@@H]1[C@@H](N(Cc2ccc(-c3ccccc3)cc2)C(=O)Cc2ccc(OC)cc2)c2cc(OCCCO)ccc2N1C(=O)c1ccc2ccccc2c1 (stereo not given in full) | -0.186 | 0.407 | -0.437 | -1.12 | -0.807 | 1.87 | -0.81 (inactive) | 1.08 | 0.383 | -0.0027 (inactive)
CC(C)Cc1ccc(CN2CC[C@@H](NC(=O)c3ccccc3)C2)cc1 | 0.0665 | -0.418 | -0.179 | -3.15 | -2.77 | -0.251 | 0.343 (inactive) | -0.442 | -1.38 | 0.247 (inactive)
COc1c(C)cc(-c2cc3c(c(CCc4ccccc4)n2)[Si](C(C)C)(C(C)C)O[C@H]3c2ccccc2)cc1C | -0.216 | -0.945 | 0.297 | -3.19 | -3.11 | -2.39 | -0.729 (inactive) | -1.04 | -1.24 | 0.453 (inactive)
O=C/C=C/c1ccc(-c2ccccc2)cc1 | 0.252 | 0.919 | -1.45 | -3.23 | -4.15 | -0.253 | 0.965 (inactive) | -0.853 | -3.05 | -0.539 (inactive)
COCCCNC(=O)[C@]1(Cc2ccccc2CN=[N+]=[N-])N=C(c2ccc(OCCCO)cc2)O[C@@H]1c1ccccc1N=[N+]=[N-] | -0.532 | -0.541 | -0.576 | -2.96 | -3.93 | 1.27 | 1.16 (inactive) | -1.12 | -2.77 | -2.12 (inactive)
COc1ccc(C(O)C2C=CC3C(=O)N(c4ccccc4)C(=O)C3N2Nc2ccccc2F)c2ccccc12 (stereo not given) | 0.23 | -0.229 | -0.737 | -1.91 | -1.61 | -1.78 | 0.385 (inactive) | -0.172 | -0.754 | 0.473 (inactive)
COCCOC(=O)N1C(=O)[C@@]2(c3cc(C#CCC(C(=O)OC)C(=O)OC)ccc31)[C@H](C(N)=O)[C@H]1C(=O)O[C@H](c3ccccc3)[C@H](c3ccccc3)N1[C@@H]2c1ccccc1OCCO | 1.3 | 1.27 | 0.645 | -2.97 | -3.48 | 0.142 | 1.83 (inactive) | -0.79 | -1.62 | -0.175 (inactive)
C=CC[C@]1(C(=O)NCC(O)CO)N=C(c2ccc(OCCCO)cc2)O[C@H]1c1ccccc1CN=[N+]=[N-] (stereo not given in full) | 0.444 | -0.0459 | 1.31 | -0.22 | -0.365 | 1.28 | -0.451 (inactive) | -0.427 | -0.825 | -0.389 (inactive)
Cc1ccc(S(=O)(=O)N2[C@@H](c3ccccc3)C(C(=O)O)=CC[C@H]2c2ccc(F)cc2)cc1 | -0.996 | 0.31 | -0.73 | 0.102 | -0.296 | -0.699 | 0.2 (inactive) | 0.597 | -1.09 | 0.649 (inactive)
[N-]=[N+]=Nc1ccccc1C[C@@]1(C(=O)NCC(O)CO)N=C(c2ccc(OCCCO)cc2)O[C@@H]1c1ccccc1N=[N+]=[N-] (stereo not given in full) | -3.97 | -0.0164 | -4.63 | -3.55 | -3.85 | -2 | -0.264 (inactive) | -1.21 | -1.34 | -3.27 (inactive)
Cc1ccc(S[C@]2(C(=O)NC3CC3)CC(=O)N(C3Cc4ccccc4C3)[C@@H]2c2ccc(CO)cc2I)cc1 | 0.828 | 0.689 | 0.193 | -2.21 | -1.9 | -0.24 | -0.411 (inactive) | -0.502 | -0.499 | 0.395 (inactive)
COc1cc2c(cc1O)C(C)N(Cc1sc3ccccc3c1Cl)CC2 (stereo not given) | 0.0824 | -0.0046 | -0.0238 | 0.141 | 0.624 | -1.08 | -0.632 (inactive) | 0.838 | -0.995 | -0.205 (inactive)
C=CCNC(=O)[C@@H]1[C@H]2C(=O)O[C@H](c3ccccc3)[C@H](c3ccccc3)N2[C@H](c2ccc(O)cc2)[C@@]12C(=O)Nc1ccc(C#CC3=CCCCC3)cc12 | 0.0719 | 0.266 | -3.89 | -3.35 | -4.57 | -1.42 | 1.38 (inactive) | -1.15 | -1.2 | -1.48 (inactive)
COc1ccc([Si](C)(C)[C@@H]2[C@@H](CC(=O)N3Cc4ccccc4C[C@H]3CO)O[C@]3(C(=O)N(Cc4ccc(I)cc4)c4ccccc43)[C@H]2C)cc1 | -0.806 | 0.62 | -0.435 | -1.98 | -0.588 | 0.81 | 0.124 (inactive) | -0.531 | 0.122 | -0.663 (inactive)
CC[C@@H](O[Si](C#C[Si](C(C)C)(C(C)C)C(C)C)(C(C)C)C(C)C)c1cn([C@H](C)c2ccccc2)nn1 | -0.7 | -0.685 | -0.499 | 0.375 | 0.253 | -0.0266 | -1.02 (inactive) | 0.0594 | -0.876 | 0.566 (inactive)
C=CC[C@]1(C(N)=O)N=C(c2ccc(OCCCO)cc2)O[C@H]1c1ccccc1N=[N+]=[N-] | 0.772 | 0.46 | 1.49 | -1.04 | 0.656 | 0.462 | 0.903 (inactive) | -0.514 | -0.747 | -0.752 (inactive)
C[C@]1(C(=O)NCC(F)(F)F)c2ccccc2C(=O)N(Cc2cc(C(F)(F)F)cc(C(F)(F)F)c2)[C@H]1c1ccc(CO)cc1 | 1.82 | 0.441 | 1.51 | 0.24 | 1.11 | 1.23 | 0.436 (inactive) | 0.412 | 0.0741 | 0.476 (inactive)
CC(C)C[C@@H]1NC(=O)[C@@H]2C[C@H](C(=O)NCCCCCNC(=O)CS)[C@H](c3ccc(O)cc3)N2C1=O | 0.161 | 2.21 | -0.787 | -0.263 | -0.782 | -0.63 | -0.195 (inactive) | 0.393 | -1.1 | 0.16 (inactive)
COc1cc(Cc2cc3c(c(CCc4ccccc4)n2)[Si](C(C)C)(C(C)C)O[C@H]3c2ccccc2)cc(OC)c1OC | -4.59 | -0.515 | -3.15 | -3.14 | -3.71 | -3.44 | 0.0754 (inactive) | -0.548 | -0.663 | -1.24 (inactive)
CC(C)[Si](C#Cc1ccccc1)(O[C@H](c1ccccc1)c1cn(Cc2ccccc2)nn1)C(C)C | -1.6 | -0.433 | -2.13 | -1.8 | -2.46 | -1.19 | 0.24 (inactive) | -0.425 | -0.0328 | -0.486 (inactive)
C=CCNC(=O)[C@@H]1[C@H]2C(=O)O[C@H](c3ccccc3)[C@H](c3ccccc3)N2[C@H](c2ccc(O)cc2)[C@@]12C(=O)N(C(=O)OCCOC)c1ccc(C#CCC(C(=O)OC)C(=O)OC)cc12 | 0.468 | 0.0473 | 0.419 | -1.83 | -2.88 | 0.206 | 0.605 (inactive) | -0.161 | -0.012 | -0.419 (inactive)
CCCCN1CC=CC23O[C@@H]4C=CCCOC(=O)C4[C@H]2C(=O)N(CCO)[C@@H]3C1=O (stereo not given in full) | -0.725 | 0.0904 | -2.09 | 0.303 | -0.105 | -0.508 | 0.0409 (inactive) | 0.0612 | 0.37 | -0.288 (inactive)
CCCCCCc1nc(Cc2cc(OC)c(OC)c(OC)c2)c(C)c2c1[Si](C(C)C)(C(C)C)OC2 | 0.106 | 0.986 | -0.348 | 0.286 | -3.41 | 4.95 | 0.835 (inactive) | -0.651 | 0.0845 | 0.504 (inactive)
CC1(C)OB(/C=C\CC(OC(=O)c2ccncc2)c2ccccc2)OC1(C)C (stereo not given) | -0.0116 | 0.282 | -0.691 | -0.475 | -1.45 | -1.27 | -0.928 (inactive) | -0.194 | 0.343 | 0.0383 (inactive)
